Results on 97 compounds are retold here after PubChem BioAssay AID1942 (Johns Hopkins Ion Channel Center, 2009).

About 580 (24%) of roughly 2,400 compounds were called active. Only a sample is shown. Values without a mark were called inactive.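 Rule for the calls: active = activity change at or above the mean plus 3 SD of buffer wells without dofetilide, per plate; inactive = the rest.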

The target in the assay is Potassium voltage-gated channel subfamily KQT member 2 (Rattus norvegicus) (UniProt O88943). Description: KCNQ2 potentiation in CHO cells – cell-based, FluxOR thallium flux, counter-screen for hERG block protector project, confirmation (AID 1942).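 Note: normalized value minus buffer-control mean plus three SD of buffer wells.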 To be noted: FluxOR thallium flux fluorescence, at 10 µM, stronger effect = higher value. (The purpose of a counterscreen is to sort out artefacts and off-target activity.)
Chain of Potassium voltage-gated channel subfamily KQT member 2 (Rattus norvegicus) (O88943 whole entry, looked up): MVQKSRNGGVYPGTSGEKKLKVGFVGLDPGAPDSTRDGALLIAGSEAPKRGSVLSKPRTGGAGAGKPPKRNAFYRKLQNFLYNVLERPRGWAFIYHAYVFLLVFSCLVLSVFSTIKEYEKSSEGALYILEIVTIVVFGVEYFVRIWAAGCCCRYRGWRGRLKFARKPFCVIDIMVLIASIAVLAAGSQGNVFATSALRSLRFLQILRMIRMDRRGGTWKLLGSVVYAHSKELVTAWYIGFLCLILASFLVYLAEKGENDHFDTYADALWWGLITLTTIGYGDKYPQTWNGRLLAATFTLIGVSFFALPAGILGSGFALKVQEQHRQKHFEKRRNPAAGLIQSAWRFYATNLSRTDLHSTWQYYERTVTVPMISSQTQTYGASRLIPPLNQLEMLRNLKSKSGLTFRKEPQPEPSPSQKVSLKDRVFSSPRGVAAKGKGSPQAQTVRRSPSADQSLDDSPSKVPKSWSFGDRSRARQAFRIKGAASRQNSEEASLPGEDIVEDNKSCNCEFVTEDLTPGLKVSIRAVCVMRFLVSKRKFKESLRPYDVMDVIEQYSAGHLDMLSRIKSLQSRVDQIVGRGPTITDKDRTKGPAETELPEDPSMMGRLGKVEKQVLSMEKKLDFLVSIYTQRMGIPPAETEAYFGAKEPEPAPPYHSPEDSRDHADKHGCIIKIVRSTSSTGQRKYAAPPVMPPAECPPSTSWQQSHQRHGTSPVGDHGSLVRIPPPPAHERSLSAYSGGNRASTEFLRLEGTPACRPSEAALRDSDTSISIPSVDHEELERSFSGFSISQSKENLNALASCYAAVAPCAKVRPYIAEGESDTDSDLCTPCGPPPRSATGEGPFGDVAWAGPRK
Turning to `O=C(CCc1ccc(S(=O)(=O)N2CCCCC2)cc1)c1nnc(-c2ccccc2)o1`, the activity change, less the hit threshold was -13.3%.

As for `Cn1cc(/C=N/n2cnc3scc(-c4ccc(Cl)cc4)c3c2=O)c2ccccc21`, the activity change, less the hit threshold was -18.8%.

On to `CCOC(=O)C1=NN(C(=O)c2ccc(C)cc2)C(O)(c2ccc(Cl)cc2)C1` (configuration not stated), for which the activity change, less the hit threshold was 88.1% (active).

`O=C(O)CCCCCNc1nc(=S)[nH]c2ccccc12`: the activity change, less the hit threshold was -0.8%.

For the compound `CC(=O)C1=C(C)NC(=O)NC1/C=C/c1ccccc1` (configuration not stated), the activity change, less the hit threshold was -23%.

As to `CCCCCCCc1c(O)nc(SCC(=O)O)[nH]c1=O`, the activity change, less the hit threshold was -8.4%.

`O=C(O)CCSc1ncnc2sc(-c3ccccc3)cc12`: the activity change, less the hit threshold is 22.1% (active).

Take `CCCNC(=O)N(C)c1nncnc1C(=O)NC`: the activity change, less the hit threshold is -17.3%.

For `Cc1cccc2nc(-c3cccnc3)c(NCCC(C)C)n12`, the activity change, less the hit threshold was -51.2%.

Regarding `CC1(C)Cc2c(ccc3ccccc23)C2=C(C(=O)N3CCCC3)C(=O)C(=O)N21`, the activity change, less the hit threshold is -11.1%.

In the case of `Cc1ccc(C(=O)NC(=S)N2CCN(c3cc(C)ccc3C)CC2)cc1`, the activity change, less the hit threshold was -8.7%.

With `CCCCC(CC)CNC(=O)Cn1c(=S)[nH]c2ncccc2c1=O` (configuration not stated), the activity change, less the hit threshold was -9.7%.

On to `COc1cc(OC)c(C2=NOC(C(=O)Nc3ccc4c(c3)OCO4)C2)cc1Cl` (configuration not stated), for which the activity change, less the hit threshold is -22.1%.

With `Cc1ccc(NC(=O)CSc2nnc(C3CC3)n2CC2CCCO2)c(C)c1` (configuration not stated), the activity change, less the hit threshold is -18.6%.

As for `Cc1ccc(CCNC(=O)c2cccc(NC3=NC4CS(=O)(=O)CC4S3)c2)cc1` (configuration not stated), the activity change, less the hit threshold was -10.3%.

As to `Cc1cc(C)c(S(=O)(=O)c2ccccc2)c(OC(=O)c2c(F)cccc2Cl)n1`, the activity change, less the hit threshold is -22%.

As to `COc1ccc(/C=C2/S/C(=N/N=C3\CC4CCC3(C)C4(C)C)NC2=O)cc1` (configuration not stated), the activity change, less the hit threshold was -9.1%.

Take `O=C(Nc1ccsc1C(=O)O)c1ccccc1Cl`: the activity change, less the hit threshold was -14.7%.

With `CC(C)(C)c1csc(NNC(=O)c2ccc(Cl)cc2)n1`, the activity change, less the hit threshold was -7.6%.

As to `COc1ccc(C(=O)NC(=S)N(Cc2ccccc2)Cc2ccccc2)cc1`, the activity change, less the hit threshold was 28.4% (active).

Consider `COC(=O)CC1C(=O)NCCN1C(=S)NC(=O)c1sc2ccccc2c1Cl` (configuration not stated), for which the activity change, less the hit threshold is -11.2%.

For the compound `CC(=O)c1ccc2c3c(cccc13)CC2`, the activity change, less the hit threshold is -12.7%.

Turning to `Cc1cc(C(=O)NCc2ccc(S(N)(=O)=O)cc2)ccc1[N+](=O)[O-]`, the activity change, less the hit threshold was -13.6%.

For the compound `Cc1cccc(N2C(=O)C(O)=C(C(=O)c3cccs3)C2c2cccc(Oc3ccccc3)c2)n1` (configuration not stated), the activity change, less the hit threshold is -18.2%.

As to `COc1ccccc1CNC(=O)CCCC(=O)n1ncc2cc(C)ccc21`, the activity change, less the hit threshold is -14.9%.

Regarding `O=C(/C=C/c1ccccc1)Nc1ccc(S(=O)(=O)N2CCOCC2)cc1`, the activity change, less the hit threshold is -12.6%.

Consider `CC(C)OC(=O)C1CC(C)(O)C(=O)C(C(=O)OC(C)C)C1c1ccc([N+](=O)[O-])cc1` (configuration not stated), for which the activity change, less the hit threshold was -20.5%.

As to `O=C(c1ccco1)N(c1ccccn1)c1ccccn1`, the activity change, less the hit threshold is -21.4%.

As to `O=C(NC(=S)Nc1ccccn1)c1cc(-c2ccccc2)nc2ccccc12`, the activity change, less the hit threshold was -12%.

Turning to `COc1ccc(C(=O)NNC(=O)C(=O)Nc2cccc3ccccc23)cc1`, the activity change, less the hit threshold was 59.1% (active).

With `COc1ccc([N+](=O)[O-])cc1N(CC(=O)NCc1ccco1)S(C)(=O)=O`, the activity change, less the hit threshold is -12.1%.

Take `O=C(NC(=S)N1CCN(c2ccccc2)CC1)c1c(F)cccc1F`: the activity change, less the hit threshold is -2.6%.

With `Oc1c(Br)cc(Br)cc1C=Nc1ccc2c(c1)OCCO2`, the activity change, less the hit threshold was -1.5%.

With `O=C(NC(=S)NCCc1ccccc1)c1cccc(Cl)c1`, the activity change, less the hit threshold is -22.4%.

`CCc1ccccc1N(CC(=O)NC(C)c1ccccc1)S(C)(=O)=O` (configuration not stated): the activity change, less the hit threshold was -20.5%.

Take `COc1cc(C2c3c(n[nH]c3C)C(=O)N2c2ccc(C)cc2)ccc1O` (configuration not stated): the activity change, less the hit threshold was -19.5%.

In the case of `COc1cc(OC)cc(C(=O)NC(=S)Nc2ccc(NC(=O)c3ccco3)cc2)c1`, the activity change, less the hit threshold was -20.6%.

`CC(=O)c1c(N)[nH]c(-c2ccccc2)nc1=S`: the activity change, less the hit threshold is -0.2%.

`N#Cc1c(-c2ccco2)c2c([nH]c1=S)CCCC2`: the activity change, less the hit threshold is -16.2%.

On to `CCCN(CCC)C(=S)NC(=O)c1ccc(-c2ccccc2)cc1`, for which the activity change, less the hit threshold is 91.4% (active).

For the compound `CCC(=O)Nc1ccc(N2CCOCC2)c(S(=O)(=O)Nc2ccc(OC)cc2)c1`, the activity change, less the hit threshold is -22.6%.

For the compound `C=CCNc1sc(C(=O)C(C)(C)C)c(N)c1C#N`, the activity change, less the hit threshold is -15.5%.

As for `Cc1nc(SCC(=O)NCC2CCCO2)c2c3c(sc2n1)CCCC3` (configuration not stated), the activity change, less the hit threshold was 11.1% (active).

As to `CSC(=S)N/N=C/c1ccccc1`, the activity change, less the hit threshold is 48% (active).

For `Oc1ccc2[nH]cnc2c1CN1CCCCC1`, the activity change, less the hit threshold is -16.5%.

For the compound `CN(C)c1ccc(NC(=O)CCCc2ccccc2)cc1`, the activity change, less the hit threshold is 0.2% (active).

For `O=C(Cn1nnc(-c2cccc(C(F)(F)F)c2)n1)N1CCCCCC1`, the activity change, less the hit threshold was 13.3% (active).

In the case of `COc1cc(C2NC(=O)NC(C)=C2C(=O)OCC2CCCCC2)ccc1O` (configuration not stated), the activity change, less the hit threshold was -7.2%.

In the case of `Cc1ccc(Cn2c(O)c(N=NC(=S)Nc3ccccc3F)c3ccccc32)cc1`, the activity change, less the hit threshold is -11.4%.

Take `CCn1c(SC(C)C(=O)O)nc2sc3c(c2c1=O)CCC3` (configuration not stated): the activity change, less the hit threshold is 25.4% (active).

On to `CN(C)NC(=O)C(NC(=O)c1ccc(N)cc1)C12CC3CC(CC(C3)C1)C2` (configuration not stated), for which the activity change, less the hit threshold was -13.9%.

In the case of `Cc1nc(NC(=O)c2ccco2)sc1C(=O)O`, the activity change, less the hit threshold is -11.4%.

Turning to `Cc1ccc(C(C)NC(=O)C2CCCC2)cc1C` (configuration not stated), the activity change, less the hit threshold is 37.3% (active).

Consider `Cc1n[nH]c(C)c1CCNC(=O)C1CCC(=O)N(Cc2ccccc2F)C1` (configuration not stated), for which the activity change, less the hit threshold was -14%.

Turning to `O=C(CC1CCCC1)Nc1ccc2c(c1)CCC2`, the activity change, less the hit threshold is 54.5% (active).

With `O=C(O)c1sccc1OCc1ccccc1`, the activity change, less the hit threshold was -0.9%.

Take `O=C(c1ccc(CS(=O)c2cccc(Cl)c2)o1)N1CCCCCC1` (configuration not stated): the activity change, less the hit threshold was -25.8%.

Turning to `NC(=O)C1CCN(C(=O)CC(c2ccccc2)c2ccccc2)CC1`, the activity change, less the hit threshold was -24%.

Take `CCOC(=O)c1sc2nc(C)nc(SCC(=O)N(C)C3CCS(=O)(=O)C3)c2c1C` (configuration not stated): the activity change, less the hit threshold was -0.6%.

For `O=C(N/N=C/c1ccc2cccc(OCc3ccccc3)c2n1)c1ccc(Br)cc1`, the activity change, less the hit threshold is -9.5%.

For the compound `CN(Cc1ccccc1)C(=S)NC(=O)c1cccs1`, the activity change, less the hit threshold was 7.6% (active).

`CC(C)(C)c1csc(NC(=O)C2=COCCO2)n1`: the activity change, less the hit threshold was -13%.

Turning to `COc1ccc(-c2cnn(C3CCS(=O)(=O)C3)c2N)cc1` (configuration not stated), the activity change, less the hit threshold was -16.8%.

As to `COc1cc(NC(=O)c2ccc3c(c2)OCO3)ccc1NC(=O)c1cccs1`, the activity change, less the hit threshold is -18.6%.

On to `O=C(O)CSCc1c(F)cccc1Cl`, for which the activity change, less the hit threshold is -31.3%.

Consider `CCOC(=O)c1nnsc1NC(C)=O`, for which the activity change, less the hit threshold is -19.7%.

Take `Cc1cc2c(cc(C(=O)OC(C(=O)NCc3ccco3)C(C)C)n2C)o1` (configuration not stated): the activity change, less the hit threshold was -16.3%.

With `Cc1ccc(/C=N/N2C(=O)c3ccccc3NC2c2ccc(C)cc2)cc1` (configuration not stated), the activity change, less the hit threshold is -15.6%.

For the compound `CCOC(=O)N/N=C\c1ccc(-c2cc(Cl)ccc2Cl)o1`, the activity change, less the hit threshold was -17.6%.

As for `Cc1ccccc1Cn1nc(C)c(NC(=O)c2ccccc2)c1C`, the activity change, less the hit threshold is 51.6% (active).

Consider `OC(COC(c1ccccc1)c1ccccc1)CN1CCCCC1` (configuration not stated), for which the activity change, less the hit threshold is -23.9%.

`COCCCNC(=O)CC(NS(=O)(=O)c1ccc(F)cc1)c1ccc(OC)cc1` (configuration not stated): the activity change, less the hit threshold was -22.5%.

In the case of `Cc1onc(-c2ccccc2)c1C(=O)NC(=S)Nc1sc2c(c1C#N)CCCC2`, the activity change, less the hit threshold was -12.6%.

As to `COCc1cc(C)nc(OCC(=O)N/N=C/c2ccc(-c3cc([N+](=O)[O-])ccc3Cl)o2)c1C#N`, the activity change, less the hit threshold is -8.1%.

Regarding `CC(C)(C)c1ccc(C(=O)NC(=S)N2CCCC2)cc1`, the activity change, less the hit threshold is -7.6%.

Turning to `CC(=O)n1nc(-c2ccncc2)nc1SCC(=O)Nc1cccc(Cl)c1`, the activity change, less the hit threshold is -21.7%.

As to `O=C(Nc1ccc2[nH]c(=S)sc2c1)Nc1ccccc1F`, the activity change, less the hit threshold was -19%.

For `Cc1cc2[nH]c(=O)c(=O)[nH]c2cc1S(=O)(=O)N1CCN(c2cccc(C)c2C)CC1`, the activity change, less the hit threshold is -10.5%.

Take `Cc1cccc(NC(=S)NC(=O)c2ccco2)c1C`: the activity change, less the hit threshold was 54.7% (active).

For `O=C(NC(=S)Nc1ccccc1N1CCCC1)c1cccs1`, the activity change, less the hit threshold was -17.3%.

For the compound `CCN(CC(=O)NCc1ccc(Cl)cc1)C(=O)CCOc1ccc(C)cc1`, the activity change, less the hit threshold was -24.3%.

Consider `CC(C)c1ccc(/C=N/n2c(COc3ccccc3)n[nH]c2=S)cc1`, for which the activity change, less the hit threshold is -16.5%.

As to `S=C(NCCc1ccccc1)NCCN1CCOCC1`, the activity change, less the hit threshold was -16.4%.

Consider `NC(=O)c1nsc(C(=O)N(CC(=O)NCc2ccccc2)c2ccc(F)cc2)c1N`, for which the activity change, less the hit threshold is -23.6%.

As to `S=c1[nH]c2ccc(Cl)cc2s1`, the activity change, less the hit threshold is 101% (active).

As for `Cc1ccc(/C=N/NC(=O)c2cc3ccccc3cc2O)o1`, the activity change, less the hit threshold is 77.9% (active).

Regarding `COc1cccc(OC)c1OCCOCCN1CCN(C)CC1`, the activity change, less the hit threshold was -21%.

Regarding `C=CCc1cccc(C2Nc3ccccc3C(=O)N2O)c1O` (configuration not stated), the activity change, less the hit threshold was -12.4%.

`CCCCOC(=O)Nc1nnc(C(C)C)s1`: the activity change, less the hit threshold is -15.9%.

For `Cc1ccc(NC(=S)NC(=O)c2sc3ccccc3c2Cl)c(C(=O)O)c1`, the activity change, less the hit threshold is 13.9% (active).

In the case of `C=CCn1c(SCc2ccc(C(=O)O)cc2)nc2sc(C)c(C)c2c1=O`, the activity change, less the hit threshold was 46.6% (active).

Regarding `CCc1ccc(NC(=O)C(=O)NNC(=O)c2ccc(OC)cc2)cc1`, the activity change, less the hit threshold is 100% (active).

Consider `S=c1[nH]c2cc(Cl)ccc2s1`, for which the activity change, less the hit threshold is 106% (active).

Turning to `S=C(NCc1ccccc1)NCc1ccccc1Cl`, the activity change, less the hit threshold is -23.7%.

Consider `S=c1[nH]c(-c2ccccc2)cs1`, for which the activity change, less the hit threshold is 61.9% (active).

In the case of `O=c1[nH]c(N2CCN(c3ccccc3)CC2)nc2c1CCCC2`, the activity change, less the hit threshold is -11.1%.

Consider `CNC(=O)CSc1nnc(-c2ccco2)n1-c1ccccc1`, for which the activity change, less the hit threshold was -16.7%.
